The campaign covered roughly 310,000 compounds. About 14,000 (4.5%) showed an effect of 50% or more. Effects have a minus sign here. Shown is part of a subset that was picked to be rich in strong results.
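Further: peak tail current of the secondary pulse compared with the same well before compound.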

This experiment deals with human ether-à-go-go-related gene (hERG) potassium channel (human, UniProt Q12809). The experiment is described as follows: primary screen, population patch clamp on CHO cells stably expressing hERG; higher = less effect of the substance.
Chain of human ether-à-go-go-related gene (hERG) potassium channel (Q12809 whole entry, looked up): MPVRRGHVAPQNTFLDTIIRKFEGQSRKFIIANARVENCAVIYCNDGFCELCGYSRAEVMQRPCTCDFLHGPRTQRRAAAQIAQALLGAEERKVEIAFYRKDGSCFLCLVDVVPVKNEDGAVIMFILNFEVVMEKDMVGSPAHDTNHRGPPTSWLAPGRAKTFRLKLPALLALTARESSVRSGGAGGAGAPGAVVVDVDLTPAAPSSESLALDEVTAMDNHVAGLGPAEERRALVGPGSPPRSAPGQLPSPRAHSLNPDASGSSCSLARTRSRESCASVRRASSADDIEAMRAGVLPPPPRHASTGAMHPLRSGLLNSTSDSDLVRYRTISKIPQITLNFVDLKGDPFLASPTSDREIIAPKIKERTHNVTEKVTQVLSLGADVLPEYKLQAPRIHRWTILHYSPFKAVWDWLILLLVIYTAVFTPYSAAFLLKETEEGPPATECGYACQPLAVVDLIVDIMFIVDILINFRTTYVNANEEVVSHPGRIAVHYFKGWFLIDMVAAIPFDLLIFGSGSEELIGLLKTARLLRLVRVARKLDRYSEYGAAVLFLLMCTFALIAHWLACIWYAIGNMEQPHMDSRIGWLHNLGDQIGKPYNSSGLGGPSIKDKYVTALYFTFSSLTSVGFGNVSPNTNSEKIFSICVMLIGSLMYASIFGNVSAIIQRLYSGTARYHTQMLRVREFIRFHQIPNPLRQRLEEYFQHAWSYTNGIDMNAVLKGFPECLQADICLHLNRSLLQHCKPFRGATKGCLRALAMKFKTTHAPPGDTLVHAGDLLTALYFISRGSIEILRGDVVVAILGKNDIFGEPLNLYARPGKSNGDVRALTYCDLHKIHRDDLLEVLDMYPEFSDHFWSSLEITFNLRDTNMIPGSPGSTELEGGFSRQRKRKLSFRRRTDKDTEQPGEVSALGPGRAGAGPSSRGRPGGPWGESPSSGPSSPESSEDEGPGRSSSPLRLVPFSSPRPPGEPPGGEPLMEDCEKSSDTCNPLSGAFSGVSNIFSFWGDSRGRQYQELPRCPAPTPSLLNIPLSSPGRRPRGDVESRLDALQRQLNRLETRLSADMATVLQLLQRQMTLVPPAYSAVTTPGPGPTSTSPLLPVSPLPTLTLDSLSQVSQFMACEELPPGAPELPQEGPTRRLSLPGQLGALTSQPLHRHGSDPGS
On to `CCCCC1=CC2=CC(=O)C(C)(OC(=O)CC)C(=O)C2=CN1CCc1c[nH]c2ccccc12` (stereo not drawn), for which the “hERG current change (%, negative = inhibition) at 10uM” value is reported as -3.97%.
The value for `O=C(COC(=O)COc1cccc(C(F)(F)F)c1)NC(=O)NC1CCCCC1` was -1.9%; that for `Cc1ccc(CNC(=O)c2cc3c(-c4ccc(Cl)cc4)nn(C)c3s2)o1` was -8.27%; that for `O=C(O)CNc1ncccc1[N+](=O)[O-]` was -86.1%.
In the case of `O=C(O)CC1SC(=Nc2cccc(C(F)(F)F)c2)NC1=O` (stereo not drawn) it was 5.13%; in that of `CCCN(CC1CC1)CC(O)c1ccccc1.O=C(O)C(=O)O` (stereo not drawn), 4.51%.
The value for `Cc1nnc(NC(=O)CSc2ccc3nnc(-c4ccccn4)n3n2)s1` was -9.79%.
For the compound `CC(C)N(Cc1nccn1C)C(=O)c1cc(COc2ccc(F)cc2Cl)on1`, the “hERG current change (%, negative = inhibition) at 10uM” value is given as 0.188%.
As to `COc1ccc(CN2CCN(C(=O)c3cccs3)CC2)cc1.O=C(O)C(=O)O`, the “hERG current change (%, negative = inhibition) at 10uM” value was -7.86%.
The value for `COC(=O)c1ccc2c(=O)n(CCN3CCOCC3)c(SCC(=O)Nc3ccc(C)cc3)nc2c1` was -69.5%.
For `CCN(CC)C(=S)Sc1c(-c2ccccc2)c2cc(Cl)ccc2[nH]c1=O`, the “hERG current change (%, negative = inhibition) at 10uM” value is listed as 5.42%.
On to `Cc1ccc(-c2noc(CN3CCN(C(c4ccccc4)c4ccccc4)CC3)n2)cc1`, for which the “hERG current change (%, negative = inhibition) at 10uM” value stood at 7.84%.
Consider `CC(=NCCc1c[nH]c2ccccc12)c1c(O)n(Cc2ccccc2)c(=O)[nH]c1=O`, for which the “hERG current change (%, negative = inhibition) at 10uM” value is reported as 0.859%.
The value for `COc1ccc(C)cc1S(=O)(=O)N1CCN(S(=O)(=O)c2cc(C)ccc2OC)CC1` was -1.43%; that for `CCOc1ccc(NC(=O)N2CCC(C(=O)c3ccc(F)cc3)CC2)cc1` was -20.8%.
In the case of `CCSc1nn2c(=O)c3ccccc3nc2s1` it was -13.2%.
In the case of `Cc1cccn2c(=O)c3cc(C(=O)NCCCOC(C)C)sc3nc12` it was -6.24%.
Consider `Cc1ccc(NC(=O)c2cccc(N3C(=O)C4C5C=CC(C5)C4C3=O)c2)cc1C` (stereo not drawn), for which the “hERG current change (%, negative = inhibition) at 10uM” value was -7.07%.
In the case of `CC(C)N(Cc1nccn1C)C(=O)c1cc(COc2ccc3ncccc3c2)on1` it was 9.33%; in that of `COc1ccc(NC(=O)COC(=O)C2CC2)c(OC)c1`, -0.146%; in that of `O=c1c[n+]([O-])c2ccccc2n1OCc1ccccn1`, 18.9%.
In the case of `CC(=O)NC(Cc1ccccc1C)C(=O)NC1CCN(C(=O)c2cccc(C)c2)CC1` (stereo not drawn) it was 34.5%.
For the compound `COc1ccc(-c2nnc(SCC(=O)N3CCOCC3)o2)cc1`, the “hERG current change (%, negative = inhibition) at 10uM” value is -1.92%.
Regarding `OC(CN1CCCCC1)Cn1c2ccccc2c2ccccc21` (stereo not drawn), the “hERG current change (%, negative = inhibition) at 10uM” value is reported as 3.16%.
Consider `O=C(Nc1ccccc1)N1CCN(Cc2ccc(Cl)cc2)CC1`, for which the “hERG current change (%, negative = inhibition) at 10uM” value came to -33.8%.
In the case of `CCOc1nc(C)ccc1-c1noc(-c2ccccc2OC)n1` it was 12.7%; in that of `CC(=O)N/C(=N/c1nc(C)cc(C)n1)Nc1ccc(NC(C)=O)cc1`, 9.5%; in that of `Cc1ccc(OCC(=O)N2CCN(C3CCC(c4ccccc4)CC3)CC2)cc1.O=C(O)C(=O)O` (stereo not drawn), -62.8%.
Take `Cc1ccc(-n2cc(CN3CCN(c4ccccn4)CC3)c(-c3ccc(F)cc3)n2)cc1`: the “hERG current change (%, negative = inhibition) at 10uM” value is reported as 11.2%.
In the case of `C=C1c2ccccc2NC(=O)N1c1ccc(OC)cc1` it was 12.8%.
In the case of `CCOc1ccc(NS(=O)(=O)c2cc(C(=O)N3CCN(C(C)=O)CC3)ccc2Cl)cc1` it was 12.6%.
The value for `COc1ccc(Cn2nnc3c(=O)[nH]c(C(=O)NCCc4ccc(F)cc4)nc32)cc1OC` was 7.28%; that for `CCOc1ccc(C(=O)N2CCC(C(=O)c3ccc4c(c3)OCCO4)CC2)cc1` was -75.7%; that for `CCOC(=O)c1n[nH]n(-c2cc(Cl)cc(Cl)c2)c1=O` was 25.7%.
For the compound `O=c1cc2c(nn1Cc1ccc(Cl)cc1)-c1ccccc1CC2`, the “hERG current change (%, negative = inhibition) at 10uM” value is -13.6%.
The value for `CCOCc1c(C(=O)NCc2ccccc2CN2CCCC2)oc2ccccc12` was -72%; that for `CCOC(=O)C(NC(=O)c1cccnc1)(Nc1cccc(C)n1)C(F)(F)F` (stereo not drawn) was 1.24%.
As for `CSc1cccc(NC(=S)NCCCO)c1`, the “hERG current change (%, negative = inhibition) at 10uM” value is -4.03%.
In the case of `OC(CNCc1ccc2c(c1)OCO2)COc1ccc(F)cc1` (stereo not drawn) it was -55.7%.
The value for `Cc1ccc(C)c(SCC(=O)N(C)CC(=O)Nc2ccc(N3CCOCC3)cc2)c1` was -5.12%.
In the case of `CN(NC(=O)COc1ccccc1)C1=NS(=O)(=O)c2ccccc21` it was 26.1%; in that of `Cc1nc(N/N=C/c2ccc(Br)cc2)cc(N2CCOCC2)n1`, -0.525%.
For the compound `Cc1cc(C)c2cc(C(=O)Nc3ccc4c(c3)OCO4)[nH]c2c1`, the “hERG current change (%, negative = inhibition) at 10uM” value stood at 16.2%.
The value for `O=C(Nc1ccccc1)c1cc([N+](=O)[O-])ccc1N1CCNCC1` was -37.8%.
Turning to `CCOC(=O)C1=C(CS(=O)(=O)c2ccccc2)NC(=O)NC1c1ccccc1OCC` (stereo not drawn), the “hERG current change (%, negative = inhibition) at 10uM” value was -4.89%.
The value for `CC1(C)CC2(CCO1)OC(=O)CC2C(=O)Nc1ccccc1Cl` (stereo not drawn) was 1.54%.
The value for `CCOCC(=O)Nc1ccc([N+](=O)[O-])cc1C` was 5.75%.
In the case of `CCc1ccc(-n2c(SCc3cc(=O)n4cc(Br)ccc4n3)nc3[nH]ncc3c2=O)cc1` it was -51%; in that of `COC(=O)c1ccccc1NC(=O)CN1CCN(Cc2ccccc2)CC1`, -74.5%; in that of `CC1CCCCN1CCNC(=O)C1CC(=O)N(c2ccc(F)c(Cl)c2)C1` (stereo not drawn), -56.9%.
`Cc1nnc(-c2ccc(Cl)cc2)nc1NCCN(C)C`: the “hERG current change (%, negative = inhibition) at 10uM” value was -38.9%.
The value for `Cc1ccc(-c2cc(C(=O)NCCCN3CCOCC3)no2)cc1` was -30.8%; that for `Cc1ccc(NC(=O)C2CC(=O)Nc3nncn32)cc1` (stereo not drawn) was 14.4%.
The value for `CC1CN(CC(=O)NCc2ccc(F)cc2)CC(C)O1` (stereo not drawn) was 7.79%; that for `COc1ccc(C2CN(C)CC2C(=O)c2ccc(F)cc2)cc1Cl` (stereo not drawn) was -78.7%.
For `COC(=O)c1cc(OC)c(OC)cc1NC(=O)c1cc(C(C)(C)C)oc1C`, the “hERG current change (%, negative = inhibition) at 10uM” value came to 5.71%.
`Cc1cc(Cl)c(S(=O)(=O)Nc2ccc(Cl)cn2)cc1OCC(N)=O`: the “hERG current change (%, negative = inhibition) at 10uM” value is -2.03%.
The value for `COc1ccc(S(=O)(=O)N2CCC3(CC2)CC(=O)c2ccccc2O3)cc1OC` was 11.6%; that for `COc1ccc(OC)c(NC(=O)c2cnc(Nc3ccccc3OC)c3ccccc23)c1` was -7.53%.
In the case of `CC1(O)N(Cc2ccccc2)C(=O)OC12CCCCC2` (stereo not drawn) it was 9.89%; in that of `COc1ccc2nc(NC(=O)C3CCN(S(=O)(=O)c4cccc5nsnc45)CC3)sc2c1`, 0.473%; in that of `Cc1cccc(NC(=S)NC2CC3CCCC(C2)N3Cc2ccccc2)c1C` (stereo not drawn), -10.4%.
In the case of `Cl.Fc1ccc(COc2ccc(Br)cc2CNCC2CCCO2)cc1` (stereo not drawn) it was -63.5%; in that of `COc1ccc(NCc2ccc(OC)c(OC)c2)cc1`, 2.67%.
With `Clc1ccc(SCCCCn2ccnc2)cc1`, the “hERG current change (%, negative = inhibition) at 10uM” value was -53%.
In the case of `COc1ccc(NS(=O)(=O)c2cccc(C(=O)N3CCN(Cc4ccc5c(c4)OCO5)CC3)c2)cc1` it was -76.8%.
For `Cc1cc(C(F)F)n2nc(C(=O)Nc3sc4c(c3C#N)CCC4)nc2n1`, the “hERG current change (%, negative = inhibition) at 10uM” value worked out at 18.3%.
The value for `N/C(Cc1ccc([N+](=O)[O-])cc1)=N\OC(=O)C(c1ccccc1)c1ccccc1` was -66.9%.
Turning to `CCCn1c2ccccc2c2nc3ccccc3nc21`, the “hERG current change (%, negative = inhibition) at 10uM” value is listed as 13%.
The value for `CCN(CC)C(=O)CN1CCC(c2nc3cc(C)c(C)cc3[nH]2)CC1` was -15.7%.
On to `CCn1c(CCNC(=O)c2cccs2)nnc1SCC(=O)c1ccc(OC)cc1`, for which the “hERG current change (%, negative = inhibition) at 10uM” value is 7.05%.
With `CC(=O)c1cccc(NC(=O)CN(C)S(=O)(=O)c2ccccc2)c1`, the “hERG current change (%, negative = inhibition) at 10uM” value is recorded as -11.5%.
In the case of `CC(=O)c1ccc(N(C(=O)c2csnn2)C(C(=O)NC2CCCC2)c2ccccc2)cc1` (stereo not drawn) it was -54.9%.
In the case of `CCOC(=O)c1sc(NC(=O)CSc2nccc(C)n2)c(C#N)c1C` it was -4.68%.
With `CCCOc1ccc(OCCN2CCCC(C)C2)cc1.O=C(O)C(=O)O` (stereo not drawn), the “hERG current change (%, negative = inhibition) at 10uM” value is recorded as -52.2%.
In the case of `O=C1c2ccccc2C(=O)N1CN(C(=O)COc1ccc(Cl)cc1Cl)c1cccc(F)c1`, the “hERG current change (%, negative = inhibition) at 10uM” value amounted to 1.4%.
The value for `CNC(=S)N1CCn2cccc2C1c1cccnc1` (stereo not drawn) was 6.45%; that for `CC1(C)CC(=O)C2=C(C1)OC(/N=C/N1CCOCC1)=C(C#N)C2c1ccccc1` (stereo not drawn) was -11%.
The value for `O=C(Cc1cccs1)N/N=C/c1ccccn1` was -7.62%.
In the case of `CCCCn1c(O)c(C(CC)=NCc2ccco2)c(=O)[nH]c1=O` it was -35.4%; in that of `CCc1ccc(NC(=O)Cn2nc(C)n3cccc3c2=O)cc1`, 15%.

Source of the values: article PMC4336329 (PLoS ONE, 2015).
